Screening results (PubChem BioAssay)
The list is not random: actives were taken first. Their share in the collection is about 5.3%.
MT1-MMP txn act: MT1-MMP promoter reporter activation – cell-based, luciferase luminescence, primary screen. HT1080 MT1-MMP promoter luciferase reporter, overnight; active compounds read high. activation factor at 10 µM. 86,000 compounds, 0.16% hits;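 active means activation factor of at least 2 for MT1-MMP transcription at 10 µM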
PostGolgi yeast: phenotypic screen on post-Golgi transport, primary screen; post-Golgi transport phenotypic cell assay; inhibition, % at 10 µM; 98,000 compounds, 0.9% hits;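 further: yeast cells grown in 1536-well plates; yeast grown about 18 h at 30C before absorbance read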
PostGolgi ctrl: growth inhibition of yeast control strain, primary screen, counter-screen for post-Golgi transport modulator project; efflux-deficient yeast background strain, growth absorbance A615, 16 h; inhibition, % at 10 µM; 98,000 compounds, 5% hits
Measles CPE: compounds protecting cells from measles virus cytopathic effect, primary screen, measles RdRp inhibitor project, single point, MLSMR library, absorbance; AID 841, 2007; protection (pct of control), % at 4 µM; Measles virus-infected cells, CPE protection; 140,000 compounds, 1.5% hits; in the data active means protection mostly above about 24%, no sharp cut-off; inactive means mostly below about 26%
* hit, by the source's call; . = no result shown. Unless noted, no stated cut-off is given here; in the data, active means inhibition above about 30%; inactive means the rest.

SMILES	MT1-MMP txn act	PostGolgi yeast	PostGolgi ctrl	Measles CPE
Cn1c(C(=O)OC(C(=O)NCc2ccco2)c2ccncc2)cc2sccc21 (centres undefined)	1.1	-1.8	-12.2	23.4
OC(COCc1ccccc1)Cn1cnc2ccccc21 (centres undefined)	.	0.2	6.8	6.2
c1cc2c(cc1Oc1nc(N3CCOCC3)nc(N3CCOCC3)n1)OCO2	1.1	6.0	2.2	0.4
Cc1cc(/C=N/NC(=O)c2cccs2)c(C)n1-c1ccccc1	.	5.3	18.0	76.9*
CCS(=O)(=O)c1ccc(C(=O)Nc2ccccc2)c(Cl)c1Cl	.	3.9	8.7	89.2*
O=C(Oc1cccc(/C=N/Nc2nc(Nc3ccccc3)nc(N3CCOCC3)n2)c1)c1ccco1	.	.	.	19.0*
CCCS(=O)(=O)c1c(S(=O)(=O)CCC)c2c(C)cccn2c1C(N)=O	1.2	.	.	5.3
Cc1sc(NC(=O)C2CC=CCC2C(=O)O)c(C(=O)OC(C)C)c1C (centres undefined)	1.1	-4.8	8.7	7.3
CC(C)NC(=O)C(Sc1ccccc1)c1ccccc1 (centres undefined)	.	0.2	3.9	29.7*
COc1ccc(/C=C/C(=O)NC(=S)Nc2ccc(C(=O)O)cc2)cc1	.	.	.	25.6
COC(=O)[C@H](Cc1ccccc1)NC(=O)[C@]1(C)C[C@H]1[C@H](NC(=O)OCc1ccccc1)c1ccccc1	1.1	.	.	.
CC1CC(C)CN(c2ncc3c(n2)CC(c2ccccc2Cl)CC3=O)C1 (centres undefined)	1	-4.0	31.2*	1.7
CCCc1nc(N2CCOCC2)c(C#N)c2c1CCCC2	1	-1.1	38.9*	29.2
COc1ccc2oc3cc(C)[n+]([O-])c(-c4ccc(C)cc4)c3c2c1	.	.	.	14.0
COc1cc(OC)cc(-c2cc3nc(C)cc(N4CCN(C(=O)c5ccco5)CC4)n3n2)c1	.	-11.2	30.2*	5.4
Cc1ccc(S(=O)(=O)N2CCN(C(=O)c3ccccc3)C2C(C)C)cc1 (centres undefined)	1.2	1.3	30.6*	10.4
Cc1ccc(CNC(=O)CS(=O)(=O)CC(=O)O)cc1	.	20.3	17.1	5.6
O=C(NCc1ccco1)c1nnc(Cc2ccc(F)cc2)o1	1.2	-4.8	-1.6	17.7
C=CCc1c(C)nc(SC)nc1Nc1ccc(C)cc1	1	-11.5	31.9*	4.2
CN(C(=S)Nc1ccc(F)cc1)C1(c2ccccc2Cl)CCCCC1=O (centres undefined)	1.2	8.9	35.7*	14.8
COC(=O)[C@@]1(Cc2ccccc2)[C@H]2c3cc(C(=O)N(C)C)n(C[C@H](O)CO)c3C[C@H]2CN1C(=O)c1ccccc1	1.1	.	.	.
CCOc1ccc(-n2c(SCc3ccc(C#N)cc3)nnc2-c2cccnc2)cc1	1.1	-5.4	4.0	18.5
CCN(CC)S(=O)(=O)c1cccc(-c2n[nH]c(=S)n2/N=C/c2ccc(OC)cc2)c1	.	.	.	13.2
O=C(CSCc1ccccc1)Nc1ccc(F)c(F)c1	.	.	.	5.6
CC(C)c1nc(N2CCOCC2)c(C#N)c2c1CCC2	1.2	6.9	1.7	8.5
SMILES	MT1-MMP txn act	PostGolgi yeast	PostGolgi ctrl	Measles CPE
O=C(COC(=O)c1ccccc1Cl)NC(=O)NCc1ccccc1	.	.	.	68.3*
COc1cccc(NCc2ccc([N+](=O)[O-])s2)c1	.	.	.	48.3*
O=S(=O)(Nc1nc2ccccc2nc1Nc1ccc2c(c1)OCO2)c1ccc(F)cc1	.	.	.	14.9
O=C(O)CCSc1nc(C(F)(F)F)cc(=O)n1-c1ccccc1	.	-14.3	30.5*	27.5
Cn1c(Cc2ccccc2)nnc1SCC(=O)N1CCOCC1	1.1	1.0	-5.2	5.5
CC1(C)C(c2cccs2)=[N+]([O-])C2(CCCCC/C2=N\NC(N)=O)N1O (centres undefined)	1	-0.3	6.4	30.4*
CCC(c1nnnn1CCOC)N1CCN(Cc2ccccc2)CC1 (centres undefined)	1	-2.3	31.0*	13.4
CC(=O)c1sc(NC(=O)C2COc3ccccc3O2)nc1C (centres undefined)	.	1.3	13.8	7.6
CCCCOC(=O)Cc1c(O)c2ccccc2[nH]c1=O	1.1	32.3*	3.0	8.7
O=C(c1ccc(F)cc1)c1ccc(N2CCCC2)cc1	1.3	6.3	42.0*	10.4
Cc1nc2ccc(NS(=O)(=O)c3c(C)c(C)cc(C)c3C)cc2s1	1.2	10.1	36.4*	4.7
Cc1cccc(-c2cc3nc(C)cc(NCCCn4ccnc4)n3n2)c1	1.1	-12.3	6.9	4.0
Cc1cc(C)cc(OCC(=O)Nc2ccc3c(c2)C(=O)c2ccccc2C3=O)c1	.	.	.	6.6
CCOC(=O)C(NCc1ccc2c(c1)OCO2)(NC(=O)c1ccccc1)C(F)(F)F (centres undefined)	1.1	-18.1	-4.6	1.5
O=C(c1cn(-c2ccccc2)nc1-c1cccs1)N1CCN(c2ccccc2)CC1	1.3	-1.3	44.1*	2.9
O=C(Nc1nnc(N2CCCCCC2)s1)c1cc(-c2ccc(Br)cc2)on1	1	-6.2	8.7	16.9
CCSc1nnc(NS(=O)(=O)c2ccc(C)cc2)s1	.	.	.	11.7
O=C(NCCc1ccccc1)c1nc2c(nnn2Cc2ccccc2Cl)c(=O)[nH]1	1.1	3.4	7.3	3.6
C=CCOc1c(CNn2nnnc2N)cccc1OC	1.1	.	.	42.4*
COCCn1c(SCc2nnc(-c3ccccc3)o2)nc2sc3c(c2c1=O)CCC3	1.3	9.3	96.1*	12.6
CC(C)CCn1c(Sc2nc3ccccc3s2)nc2c1c(=O)[nH]c(=O)n2C	1.2	-6.3	33.2*	4.9
Cc1cc(C)nc(-n2nc(C)c(Sc3ccc(F)cc3)c2N)n1	1.7	1.7	51.2*	11.1
CCOC(=O)N1CCN(C(=O)CN(Cc2ccccc2)S(=O)(=O)c2ccc(OC)c(C)c2)CC1	1	-5.0	30.0*	16.6
COc1ccc(NC(=O)CSc2nnnn2-c2ccc(OC)cc2)cc1	1.1	18.8	2.5	4.8
Cc1nc2oc3c(NCC4CCCO4)ncnc3c2c2c1COC(C)(C)C2 (centres undefined)	0.9	5.5	11.8	2.8
SMILES	MT1-MMP txn act	PostGolgi yeast	PostGolgi ctrl	Measles CPE
COc1cc2[nH]c(=S)n(CCCN3CCOCC3)c(=O)c2cc1OC	1.1	37.7*	-8.9	14.2
COc1ccc(OC)c2c(C)cc(N3CCN(C(=O)c4ccc(Cl)cc4)CC3)nc12	1.1	-2.1	23.9	55.5*
COc1cccc(C2=NOC(C(=O)N3CCc4ccccc4C3)C2)c1 (centres undefined)	1.1	3.7	8.4	16.6
Cc1ccc2nc(NCC(=O)O)nc(-c3ccccc3)c2c1	.	-2.9	5.0	18.4
CCn1c(SCC(=O)N2CCCc3ccccc32)nnc1-c1ccco1	1	49.0*	0.8	22.0
O=C(CCSc1nnc(-c2ccncc2)o1)Nc1ccccc1Cl	.	-4.2	1.4	29.9*
N#C/C(=C1\CCCN1)c1ccc2ccccc2n1	1	-3.1	2.5	18.3*
CCCn1c(SCc2ccccc2)nc2c1c(=O)[nH]c(=O)n2C	1.1	-2.8	49.5*	5.1
CCOC(=O)N1CCN(CC(O)COCCC23CC4CC(CC(C4)C2)C3)CC1 (centres undefined)	1	3.9	31.0*	4.7
CCCC(=O)Nc1ccc(NC(=O)CCc2ccccc2)cn1	1.2	30.5*	1.1	21.1
